Screening data as filed in PubChem.
A selection: hits, their analogues and other compounds. The true share with any hit is near 4.1%.
hgDAF-12 ag: agonists of H. glycines DAF-12 nuclear receptor. HEK293 GAL4-hgDAF12 UAS-luciferase reporter, agonist luminescence; normalized to butyrate control. activation, % at 6.8 µM. hit rate 1.8% among 370,000;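 active = activation above a cutoff set at the mean of all screened compounds plus 3 SD, cut at about 10% in these data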
hcDAF12 agonist: activates DAF-12 receptor from parasite H. contortus. HEK293 hcDAF-12 lit1-tk-luc reporter, luminescence; 0% DMSO, 100% Δ7-dafachronic acid. hit rate 1.4% among 370,000. AID 652067. activation, % at 6.8 µM;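 active = activation above the mean of all tested compounds plus 3 SD, cut at about 5.5% in these data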
ssDAF12 agonist: activators of S. stercoralis DAF-12 nuclear receptor; HEK293 ssDAF-12/GRIP1 lit1-tk-luc reporter, luminescence; % of 3 µM dafachronic acid response; activation, % at 6.8 µM; hit rate 1% among 370,000;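 active = activation above the mean over all tested compounds plus 3 SD, cut at about 0.9% in these data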
DAX1 inh-1: DAX1 (NR0B1) inhibition, primary screen; AID 652010; hit rate 1.1% among 370,000; inhibition, % at 6.8 µM; HEK293T StAR-luciferase reporter, SF-1/DAX-1 repression relief;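 active = inhibition above the mean over all tested compounds plus 3 SD, cut at about 3.6% in these data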;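 also: higher inhibition means more luminescence from relief of DAX-1 repression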
DAX1 inh-2: inhibitors of human orphan nuclear receptor DAX1 (NR0B1) | AID 504766 | HEK293 Gal4-DAX1 luciferase reporter, luminescence | inhibition, % at 6.75 µM | hit rate 0.99% among 340,000 | P51843;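 active = inhibition above the mean over all tested compounds plus 3 SD, cut at about 4.2% in these data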;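 also: inhibition shows as a rise in luminescence from relieved DAX1 repression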
Target sequence (P51843 207-470 limits assumed): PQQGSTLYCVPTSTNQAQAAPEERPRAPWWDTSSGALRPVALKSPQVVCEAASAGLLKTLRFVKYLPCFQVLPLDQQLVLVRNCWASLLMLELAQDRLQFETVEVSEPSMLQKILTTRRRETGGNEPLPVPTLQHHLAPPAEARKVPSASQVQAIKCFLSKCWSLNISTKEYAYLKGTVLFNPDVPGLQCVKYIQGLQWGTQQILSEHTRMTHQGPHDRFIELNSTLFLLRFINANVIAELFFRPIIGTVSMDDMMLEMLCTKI
LXR ag: LXR-beta agonism as hcDAF-12 counter-screen; AID 743027; 3,400 tested, under 10 active; activation, % at 6.8 µM; HEK293 Gal4-LXR tk-luc reporter, luminescence, 24 h; normalized: DMSO 0%, positive control 100%; shares compounds with hcDAF12 agonist;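 active = mean percent activation of the reporter above a cutoff set as the average over tested compounds plus their standard deviation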
hcDAF12 conf: hcDAF-12 agonism, confirmation assay. HEK293 hcDAF-12 lit1-tk-luc reporter, luminescence; % of Δ7-dafachronic acid response. hit rate 61% among 3,400. activation, % at 6.8 µM. shares compounds with hcDAF12 agonist. AID 743032;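 active = mean activation across triplicate tests above the threshold derived from the earlier primary screen, cut at about 5.5% in these data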
Hits are given with their value; - = inactive; . = no result shown.

SMILES	hgDAF-12 ag	hcDAF12 agonist	ssDAF12 agonist	DAX1 inh-1	DAX1 inh-2	LXR ag	hcDAF12 conf
O=C(CNS(=O)(=O)c1cccs1)N1CCN(c2ncccn2)CC1	-	-	-	-	.	.	.
O=S1(=O)CC(N2CCCCC2)CN1CCc1ccccc1 (stereo not drawn)	-	-	-	-	.	.	.
Cn1nc(-c2ccccc2)c2nc3ccccc3nc21	-	6.8	-	-	-	-	6.1
CCN1CCN(c2nc(-c3ccccc3)nc3ccccc23)CC1	-	-	-	-	-	.	.
COC(=O)Cn1nc(-c2ccccc2)c2cccc(C(F)(F)F)c21	-	-	-	.	.	.	.
COC(=O)c1cc2c(s1)-c1ccc(OC)cc1CC2	-	7.1	-	-	7.7	-	-
CCOc1ccc2[nH]c3c(NCCN(CC)CC)ncnc3c2c1	-	-	-	-	-	.	.
COc1ccc(/C=N/N2C(C)CCCC2C)cc1O (stereo not drawn)	-	8.1	0.9	-	-	-	7.4
CC(C)NC(=O)C1(C)CCN1C(=O)c1ccc(F)c(Cl)c1 (stereo not drawn)	-	-	-	-	.	.	.
Cc1cc(OC(C)CCN2CCC(C(O)(c3ccccc3)c3ccccc3)CC2)ccc1Br (stereo not drawn)	-	6.8	-	-	.	-	-
Fc1ccc(F)c(C2=NNC(=Nc3ccccc3F)SC2)c1	13	8.6	2.7	-	-	-	8.1
O=C(C(=O)N1CCN(C(=O)OCc2ccccc2)CC1)c1cccs1	-	-	-	-	.	.	.
N#C/C(=C(/O)c1ccc(F)cc1)c1nc2ccccc2s1	11	7.2	-	-	-	-	-
O=C(COc1ccc2c(c1)OCO2)Nc1nccs1	11	7.5	1.1	-	-	-	6.0
C/C(=N\O)c1sc(-c2ccccc2)nc1C	12	12	1.1	3.8	-	-	7.2
O=C(CSc1nc2ccccc2[nH]1)NN=Cc1c(F)cccc1Cl	-	-	-	-	.	.	.
O=C(NCc1ccc(F)c(F)c1)C1C2C=CC3(CN(Cc4ccccc4)C(=O)C13)O2 (stereo not drawn)	-	-	-	-	.	.	.
N#C/C(=C\c1ccccc1OCC(=O)O)c1nc2ccccc2[nH]1	-	7.8	-	-	-	-	-
COc1cc2cc(C(c3nnnn3C3CCCC3)N3CCc4ccccc43)c(=O)[nH]c2cc1OC (stereo not drawn)	.	.	.	.	-	.	.
COc1cc(C(=O)NNC(=O)C2CCC2)cc(OC)c1OC	-	-	-	-	-	.	.
CCCCC(=O)Nc1cc(C)c(NC(=O)c2cccs2)cn1	-	-	-	-	-	.	.
Cc1c(C(=O)N2CCc3ccccc32)oc2ccccc12	19	14	4.6	4.4	-	-	18
O=C(/C=C/c1cccc([N+](=O)[O-])c1)c1ccco1	-	-	-	-	-	.	.
C(=N\n1c2ccccc2c2ccccc21)/c1ccccc1	-	10	-	-	-	-	5.9
O=C(c1ccccc1)N1CCN(S(=O)(=O)c2ccc(Cl)c(C(F)(F)F)c2)CC1	-	-	-	-	-	.	.
SMILES	hgDAF-12 ag	hcDAF12 agonist	ssDAF12 agonist	DAX1 inh-1	DAX1 inh-2	LXR ag	hcDAF12 conf
CC(CCN1CCC(C(O)(c2ccccc2)c2ccccc2)CC1)Oc1ccc(OC(F)(F)F)cc1 (stereo not drawn)	-	7.5	-	-	.	-	-
CC(=O)N(NC(=O)c1ccc(C)cc1)C1CC(=O)N(c2ccccc2Cl)C1=O (stereo not drawn)	-	8.6	-	-	-	-	-
COc1ccccc1C(=O)NNC(=O)c1ccc2ccccc2c1O	-	-	-	-	-	.	.
COc1ccc(/C(C)=N/Nc2nc3ccccc3nc2C)cc1OC	-	8.4	-	-	5.1	-	-
Cn1c(SCC(=O)Nc2ccccc2-c2ccccc2)nnc1-c1ccccc1	-	-	-	-	.	.	.
Cc1c(NC(=O)CSc2ncnc3c2cnn3-c2ccccc2)c(=O)n(-c2ccccc2)n1C	-	-	-	-	-	.	.
Clc1c(CSc2nc3ccccc3o2)nc2ccccn12	10	7.0	-	4.2	-	-	7.0
Cc1ccc(-n2ncc(Cl)c2C(=O)NC2CC2)cc1	11	8.8	-	-	-	-	5.6
CC(=O)c1ccc(NC(=O)C2CCCN2S(=O)(=O)c2ccc(F)cc2)cc1 (stereo not drawn)	-	-	-	-	-	.	.
COCC(C)NC(=O)c1cc(-c2cccc(OC)c2)on1 (stereo not drawn)	-	-	-	-	-	.	.
Cc1ccc(C2=Nc3ccccc3N=C(C(Cl)Cl)C2)cc1	19	17	2.8	3.8	-	-	9.9
COc1cccc(/C=N/c2oc(-c3ccccc3)cc2C#N)c1O	-	-	-	-	-	.	.
COc1ccc(NC(=O)c2cc3ccccc3o2)cc1	12	7.2	-	-	-	-	7.3
COc1cccc(C(=O)O/N=C(\N)c2ccccn2)c1OC	-	6.6	-	-	-	-	6.4
Cc1ccc(NC(=O)COC(=O)c2ccco2)cc1	-	-	-	-	-	.	.
COC(=O)[C@H](Cc1ccccc1)N(Cc1cn(Cc2ccccc2)nn1)S(=O)(=O)c1ccccc1Br	-	-	-	-	.	.	.
Cc1ccc(-n2c(=S)[nH]c3nc4c(cc3c2=O)COC(C)(C)C4)cc1	-	-	-	-	-	.	.
COC(=O)c1cc2c(s1)-c1ccccc1OC2	-	8.9	-	-	-	-	-
CC1(C(=O)O)CCN1C(=O)c1cccc(OC(F)(F)F)c1 (stereo not drawn)	-	-	-	-	.	.	.
O=C1CNC(=S)N1c1nc2ccccc2s1	-	6.8	-	-	-	-	8.0
Cc1csc(N/N=C/c2ccccc2F)n1	-	7.2	-	-	-	-	10
COc1ccc(OCc2cc(C(=O)N3CCCC(CO)C3)no2)c2ccccc12 (stereo not drawn)	-	7.8	1.4	-	-	-	9.5
